# Assay outcomes deposited in PubChem BioAssay by National Center for Advancing Translational Sciences (NCATS).
# A selection: hits, their analogues and other compounds. The true share with any hit is near 0.49%.
# Apoferritin bind – qHTS Assay for Identification of Novel General Anesthetics. Potency, µM (top dose mostly 77.5 µM), for inactives: at the top dose activity change, negative = displacement, hits mostly inhibitors. AID 485281, 2010. apoferritin/1-aminoanthracene competitive binding, fluorescence. Ferritin light chain (Equus caballus), P02791. 0.074% of 350,000 active; further: potency means the concentration at half of the fitted maximal effect; on the % scale 0 is the no-effect control and ±100 the full control effect; nearly all actives have a fitted effect of over 20% in size
# Target sequence (P02791 2-175 limits assumed): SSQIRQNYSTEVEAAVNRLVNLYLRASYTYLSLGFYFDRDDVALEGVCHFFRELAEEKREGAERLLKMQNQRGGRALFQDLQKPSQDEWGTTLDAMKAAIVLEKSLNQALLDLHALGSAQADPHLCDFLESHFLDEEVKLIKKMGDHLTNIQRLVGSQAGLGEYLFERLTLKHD
#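 Read-out: endpoint 1-AMA fluorescence, excitation 380 nm and emission 535 nm, after compounds sit 10 min at room temperature with 10 uM horse-spleen apoferritin in 50% saturated 1-AMA/PBS. Values come from four-parameter Hill fits.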
# Vif-APOBEC3F blk – qHTS for Inhibitors of Vif-A3F Interactions: qHTS | 0.2% of 390,000 active | AID 602313, 2012 | HeLa A3F-eYFP + Vif (tagged APOBEC3F with the HIV-1 protein that degrades it), YFP fluorescence increase | Potency, µM (series often up to 46.1 µM), inactives show at the highest dose activity, negative = active; further: potency means the concentration at half of the fitted maximal effect; % of control where 0% means no effect; nearly all actives have a fitted effect of over 65% in size
#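 HeLa cells stably expressing Vif plus C-terminally eYFP-tagged A3F were seeded, incubated overnight at 37 deg C, dosed with compound, incubated overnight again at 37 deg C. Yellow fluorescence (Ex 488/Em 500-530) reported blocked Vif-mediated A3F-eYFP degradation.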
# Vif-A3G inh – qHTS for Inhibitors of Vif-A3G Interactions: qHTS; DNA dC->dU-editing enzyme APOBEC-3G (Homo sapiens), Q9HC16; HeLa A3G-eYFP + Vif (tagged APOBEC3G with the HIV-1 protein that degrades it), YFP fluorescence, overnight; Potency, µM (titrated, usually from 46.1 µM), for inactives: at the highest dose activity, negative = active, most hits filed as inhibitors; 0.076% of 410,000 active; AID 602310, 2012; further: potency means the concentration at half of the fitted maximal effect; on the % scale 0 is the no-effect control and ±100 the full control effect; nearly all actives have a fitted effect of over 60% in size
# Target sequence (Q9HC16 whole entry, looked up): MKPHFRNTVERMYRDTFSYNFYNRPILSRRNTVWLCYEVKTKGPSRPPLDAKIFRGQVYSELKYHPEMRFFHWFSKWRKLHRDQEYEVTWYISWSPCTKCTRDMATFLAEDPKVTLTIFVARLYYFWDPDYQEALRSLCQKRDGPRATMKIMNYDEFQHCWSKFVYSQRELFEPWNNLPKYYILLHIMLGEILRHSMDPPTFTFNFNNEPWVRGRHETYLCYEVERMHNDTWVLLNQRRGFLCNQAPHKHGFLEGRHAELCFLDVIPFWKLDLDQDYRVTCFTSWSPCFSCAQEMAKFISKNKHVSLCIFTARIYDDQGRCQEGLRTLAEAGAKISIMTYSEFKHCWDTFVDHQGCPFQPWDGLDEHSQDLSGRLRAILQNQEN
#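 Read-out is eYFP fluorescence (Ex 488/Em 500-530) from Vif-expressing HeLa A3G-eYFP cells; more signal means A3G escaped Vif-mediated degradation. Cells plated overnight, compound pinned in, incubated overnight at 37 deg C.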
# LDHA inh – qHTS assay for inhibitors of human lactate dehydrogenase | activity change, % (values are at about 110 or 230 µM) | purified LDHA, NADH/diaphorase-resazurin fluorescence; active compounds read low | 0.15% of 480,000 active | L-lactate dehydrogenase A chain (Homo sapiens), P00338; in the data active means activity change below about -30%; inconclusive means mostly about -25% to -30%;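 further: plate controls were DMSO wells for no effect and wells without enzyme for full effect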
#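 Enzyme activity of human lactate dehydrogenase 5 (2 nM; 0.06 mM NADH, 0.2 mM pyruvate, 5 min, RT) is measured via a resazurin/diaphorase fluorescence readout of residual NADH.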
# Epigenetic reg – Quantitative High-Throughput Screen for Regulators of Epigenetic Control | murine LDR cells, GFP reporter derepression, 30 h | Potency, µM (series often up to 53.9 µM), inactives show at the top dose GFP activation, most hits filed as activators | 0.2% of 280,000 active | AID 1865, 2009; further: potency means the concentration at half of the fitted maximal effect; % of control where 0% means no effect; nearly all actives have a fitted effect of over 60% in size
#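 Reporter derepression read as number of fluorescent GFP-positive objects, 20-120 um in size, counted by laser-scanning cytometer. Mouse LDR line with an epigenetically silenced CMV-GFP locus; compound incubation 30 h, 37 C.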
# Active calls of the source: *; i = inactive; u = inconclusive; x = no result shown. Unless noted, the call rests on the fitted dose curve; in most records, active means well fitted curve in the direction sought with a large enough effect; inconclusive means small, poorly fitted or top-dose-only effect, or another doubt; inactive means no such curve, though single readings can be large; an effect the other way counts as inactive or inconclusive.
SMILES,Apoferritin bind,Vif-APOBEC3F blk,Vif-A3G inh,LDHA inh,Epigenetic reg
COc1ccc(NC(=O)c2c(NC(=O)CNCc3ccco3)sc3c2CCC3)cc1,-18%,-4%,-7%,-6,25µM*
COc1ccc(N=Cc2sc(O)c3ccccc23)cc1,2%,-17%,13µM*,-2,10µM*
CCn1c(=O)c(C(=O)NNC(=O)c2ccccc2Cl)c(O)c2ccccc21,-15%,8%,1%,3,x
O=c1c2ccccc2nc2n1CCc1c-2[nH]c2ccccc12,x,-9%,-1%,-3,3%
CC(=O)N(c1ccc(N(C(C)=O)S(=O)(=O)c2cccs2)cc1)S(=O)(=O)c1cccs1,7%,3%,1%,-88*,-1%
CC(=O)NC(c1cc(Cl)c2ccccc2c1O)C(C)C (configuration not stated),x,4%,u,2,x
NC(=S)N/N=C\c1ccccc1OCc1ccccc1,-4%,8%,-17%,-6,-1%
N#Cc1cc2ccccc2nc1SCc1ccccn1,-21%,13µM*,u,-1,0%
COCCNC(=O)/C(C#N)=C/c1ccc(N2CCOCC2)o1,-4%,-10%,-12%,-4,13%
CCOC(=O)c1ccc2c(c1)N(C)C(=O)c1ccccc1S2,3%,3%,-1%,u,x
COc1ccc(-c2cc(C(F)(F)F)c(C#N)c(SCC(=O)Nc3cccc(C)c3)n2)cc1,3%,-3%,-9%,-8,5%
CC(=O)Nc1sc2c(c1-c1nc3ccccc3s1)CN(C(C)C)C2,x,x,x,-10,x
Cn1cc(/C=C2\SC(=S)N(NC(=O)c3ccccc3Cl)C2=O)c2ccccc21,7%,11µM*,u,-6,0%
CCOc1cccc2cc(-c3nc(-c4ccccc4F)no3)c(=O)oc12,x,x,x,-35*,x
CCOc1cccc2cc(-c3nc(-c4ccc(F)cc4)no3)c(=O)oc12,x,x,x,2,x
N#C/C(=C\c1ccc(-c2ccc(F)cc2F)o1)c1nc2ccccc2[nH]1,-1%,11µM*,11µM*,-5,7.9µM*
Cc1ccc(NC(=O)CN2C(=O)N/C(=C\c3cccn3-c3ccc(C(=O)NC#N)cc3)C2=O)cc1,x,x,x,-37*,x
O=C(N/N=C/c1ccccn1)c1sc2ccccc2c1Cl,-16%,-7%,-6%,-3,u
Cc1ccc2cccc(NC(=O)COc3ccccc3)c2n1,x,x,x,-3,x
Cc1ccc(-c2ccc(=O)n(CC(=O)N3CCN(c4cccc(C)c4)C(C)C3)n2)cc1 (configuration not stated),25µM*,6%,3%,2,0%
CN(Cc1ccccc1)c1nc2c(c(=O)n(C)c(=O)n2C)n1CCSc1ncccn1,1%,-6%,1%,-6,17%
C[n+]1cnn2c1SCC1(COC1)C2,-9%,-2%,0%,-58*,-2%
COc1ccc(C(=O)c2sc(Nc3ccccc3)nc2C)cc1,4%,12%,-1%,2,x
O=C(CCCCn1c(=O)c2ccccc2n(Cc2ccccc2F)c1=O)NCc1ccccc1Cl,-8%,-9%,-4%,-2,3%
C[C@H]1CN([C@@H](C)CO)C(=O)c2cc(Br)cnc2O[C@@H]1CN(C)C(=O)CN(C)C,x,-5%,3%,-37*,x
SMILES,Apoferritin bind,Vif-APOBEC3F blk,Vif-A3G inh,LDHA inh,Epigenetic reg
O=C1C(Nc2ccccc2)=CC(=O)c2ncccc21,u,x,x,x,0%
Cc1ccc(Cl)cc1NC(=O)Nc1cn(CC(C)C)c(=O)c2ccccc12,u,u,u,-40*,8%
Cc1ccc(S(=O)(=O)C(C#N)c2nc3ccccc3nc2N2CCCC2)cc1 (configuration not stated),83%,22µM*,u,4,-1%
Oc1[nH]c2ccccc2c1N=Nc1ncnc2c1oc1ccccc12,-8%,x,x,x,u
COc1ccc(C2(C(=O)Nc3c(C)n(C)n(-c4ccccc4)c3=O)CCCC2)cc1OC,0%,3%,1%,-3,-1%
COc1ccc(NC(=O)N(C)C[C@@H]2OCc3cnnn3CCCC(=O)N([C@H](C)CO)C[C@@H]2C)c(OC)c1,x,0%,6%,2,x
CC(C)N1CCc2c(sc(NC(=O)c3ccc(S(=O)(=O)N4CCOCC4)cc3)c2C#N)C1,-5%,13µM*,-23%,-2,4%
COc1ccc(NC(=O)C(C)N2CCN(C)CC2)cc1 (configuration not stated),7%,-14%,0%,-24,x
COc1cc(C2CC(=O)Oc3c2c(=O)[nH]c2ccccc32)cc(OC)c1OC (configuration not stated),3%,3%,-3%,-11,0%
CCCn1c(=O)c2ccc(C(=O)NCC(C)C)cc2n2c(SCc3ccc(F)cc3)nnc12,x,x,x,-34*,x
Cc1ncc(-c2ccc(S(=O)(=O)Nc3ccc(C)c(F)c3)cc2)o1,x,x,x,-31*,x
CC1(c2nnc(-c3cccc(Cl)c3)o2)CC(c2ccccc2Br)=NO1 (configuration not stated),-8%,5%,-8%,-4,x
CCOCCCNc1nc2c(C)cccn2c(=O)c1/C=C1\SC(=S)N(C(C)CC)C1=O (configuration not stated),-1%,i,u,-12,3.2µM*
S=C(NC1CCCCC1)N(CCc1ccccc1)CCc1ccccc1,-14%,7.1µM*,-1%,1,-1%
Cc1cccc(Oc2nc3c(C)cccn3c(=O)c2/C=C(\C#N)c2nc3ccccc3[nH]2)c1,-15%,u,-3%,16,7.1µM*
CC(=O)Nc1sc2c(c1-c1nc3ccccc3s1)CN(C(C)C)CC2,x,10µM*,13µM*,3,x
COc1cccc(NC(=O)CN(CCc2ccccc2)S(=O)(=O)c2ccc(Cl)cc2)c1,2%,1%,1%,-59*,-1%
c1ccc2c(c1)ncc1cccn12,82%,-2%,1%,-8,-3%
CSc1nsc(/C=C/Nc2ccc(C(=O)O)cc2)c1C#N,-11%,u,u,6,2%
CCc1nnc(CN2CCC(c3nc4ccccc4s3)CC2)o1,x,x,x,-36*,x
O=C1c2cccc3c([N+](=O)[O-])ccc(c23)C(=O)N1c1nccs1,-17%,u,u,21,u
CCCNC(=O)C(C)OC(=O)c1cc2ccc(OC)cc2nc1C (configuration not stated),x,x,x,8,x
O=C(Oc1ccc(Cl)c2cccnc12)c1ccco1,u,-7%,11µM*,5,u
CC[n+]1ccc(C[n+]2ccccc2)c2ccccc21,-15%,1%,-1%,-40*,0%
CCN1CCN(Cc2cccc(Oc3ccc(Cl)cc3)c2)CC1,-18%,1%,2%,-4,-4%
